Laboratory results: PubChem BioAssay (Tox21)
Records with an inconclusive call do not appear. Entries that show only a call come without a potency. Unmarked numbers belong to inactive results. The source made the active and inactive calls. The call rests on the fitted dose curve; in most records, active means well fitted cell-killing curve with a large enough effect in the repeat runs; inconclusive means weak or mixed curves; inactive means no such curve, though single readings can be large or run the other way.

Assay: qHTS assay to identify small molecule agonists of the peroxisome proliferator-activated receptor delta (PPARd) signaling pathway - cell viability counter screen (AID 743211); further: nearly all actives have a fitted effect of over 55% in size
Settings: PPARd-bla HEK293H viability, CellTiter-Glo luminescence, 17 h; series mostly up to 62.6 µM
Description: U.S. Tox21 Program National Center for Advancing Translational Sciences [NCATS] NIH Chemical Genomics Center [NCGC] U.S. Environmental Protection Agency [EPA] National Institutes of Environmental Health Sciences [NIEHS] National Toxicology Program [NTP] U.S. Food and Drug Administration [FDA] Tox21 Assay Overview: The peroxisome proliferator-activated receptors (PPARs) are lipid-activated transcription factors of the nuclear receptor superfamily with three distinct subtypes namely PPAR alpha, PPAR delta (PPARd) and PPAR gamma. All these subtypes heterodimerizes with Retinoid X receptor (RXR) and have different physiological functions. […] To identify the compounds that activate PPAR-delta signaling, GeneBLAzer PPAR delta UAS-bla HEK293H cell line (Invitrogen, Carlsbad, CA, USA) containing a beta-lactamase reporter gene under the control of an Upstream Activator Sequence (UAS) was used to screen the Tox21 compound library. The cytotoxicity of the Tox21 compound library against the PPARd-bla cell line was tested in parallel by measuring the cell viability using CellTiter-Glo assay (Promega, Madison, WI) in the same wells.
Tox21 Assay Protocol Summary: PPARd-bla cells were dispensed at 3000 cells/6uL/well in 1536-well black wall/clear bottom plates using a Multidrop Combi (Thermo Fisher Scientific, Waltham, MA) dispenser. After the assay plates were incubated at 37 C and 5% CO2 for 5 h, 23 nL of compounds dissolved in DMSO, positive controls or DMSO only was transferred to the assay plate by a Pintool station (Kalypsys, San Diego, CA). The assay plates were incubated at 37C for 17 h. After 1 uL of LiveBLAzerTM B/G FRET substrate was added using a Bioraptr Flying Reagent Dispenser (FRD) workstation (Beckman Coulter, Indianapolis, IN, USA), the plates were incubated at room temperature for 2 h, and fluorescence intensity was measured by an Envision plate reader (PerkinElmer, Shelton, CT). For cell viability readout that measures cytotoxicity, 3 ul/well of CellTiter-Glo reagent was added into the assay plates using a Bioraptr FRD. After 30 min incubation at room temperature, the luminescence intensity in the plates was measured using a ViewLux plate reader (PerkinElmer).
Potency means the concentration at half of the fitted maximal effect.

| Structure (SMILES) | Potency | activity change, negative = cytotoxicity |
| --- | --- | --- |
| O=CC1CC=CCC1 (stereo not given) | inactive | – |
| CCOc1ccc(N)c([N+](=O)[O-])c1 | inactive | – |
| CC(C)CC(=O)C1C(=O)c2ccccc2C1=O | inactive | – |
| CC(C)(C)Cl | inactive | – |
| O=C1C(O)=C(O)C(=O)C(O)=C1O | inactive | – |
| O=C(CS)Nc1ccccc1 | inactive | – |
| NC(=O)C(c1ccccc1)(c1ccccc1)[C@@H]1CCN(CCc2ccc3c(c2)CCO3)C1 | inactive | – |
| COC(C)OC | inactive | – |
| CNC(=O)CN(CCN(CCN(CC(=O)[O-])CC(=O)NC)CC(=O)[O-])CC(=O)[O-].O.[Gd+3] | inactive | – |
| CCNc1cc(O)ccc1C | inactive | – |
| CCCCCCCN | inactive | – |
| CCO[C@H](Cc1ccc(OCCc2ccc(OS(C)(=O)=O)cc2)cc1)C(=O)O | inactive | – |
| CNCCCN1c2ccccc2CCc2ccccc21 | 26.6 µM (active) | – |
| O=C(O)c1ccc(-n2nc(-c3ccccc3O)nc2-c2ccccc2O)cc1 | inactive | – |
| O=P(O)(OCc1ccccc1)OCc1ccccc1 | inactive | – |
| CC/C=C\CCOC(=O)CC | inactive | – |
| Nc1cc(C(=O)O)c(O)c(S(=O)(=O)O)c1 | inactive | – |
| CN(Cc1ccc(C(C)(C)C)cc1)Cc1cccc2ccccc12 | 29.8 µM (active) | – |
| COc1ccc(C(=O)N2CCN(CC(=O)N3CCOCC3)CC2)cc1 | inactive | – |
| CCN(CC)CCNC(=O)c1cc(Br)c(N)cc1OC | inactive | – |

| Structure (SMILES) | Potency | activity change, negative = cytotoxicity |
| --- | --- | --- |
| CN(C)c1ccc(C(c2ccccc2)c2ccc(N(C)C)cc2)cc1 | inactive | – |
| CCOc1ccc(N=Nc2ccc(/C=C/c3ccc(N=Nc4ccc(OCC)cc4)cc3S(=O)(=O)O)c(S(=O)(=O)O)c2)cc1 | inactive | – |
| Nc1ccc(N)c2c1C(=O)c1ccccc1C2=O | inactive | – |
| C/C(=C(\CCOP(=O)(O)O)SC(=O)c1ccccc1)N(C=O)Cc1cnc(C)nc1N | – | 2.72% [at 5.95 µM] |
| CCOCC(O)COc1ccc(NC(=O)CC[S+](C)C)cc1 (stereo not given) | inactive | – |
| C=CC(=O)OCCOCCOCCOCCOC(=O)C=C | 54.4 µM (active) | – |
| Brc1c2ccccc2cc2ccccc12 | inactive | – |
| O=C1[C@H]2CCCC[C@H]2C(=O)N1CCCCN1CCN(c2nsc3ccccc23)CC1 | inactive | – |
| OCCN1CCN(CCCN2c3ccccc3C=Cc3ccccc32)CC1 | inactive | – |
| CCc1c(C(=O)NN2CCCCC2)nn(-c2ccc(Cl)cc2Cl)c1-c1ccc(Br)cc1 | 12.3 µM (active) | – |
| C/C=C/C=C/CO | inactive | – |
| O=[N+]([O-])c1cccc(S(=O)(=O)O)c1 | inactive | – |
| CC(C)(O)c1ccc(CNC(=O)c2cccnc2Oc2ccc(F)cc2)cc1 | inactive | – |
| COc1cc2nc(N(C)CCCNC(=O)C3CCCO3)nc(N)c2cc1OC (stereo not given) | inactive | – |
| NCc1ccccc1Sc1ccccc1CO | inactive | – |
| C[C@@H]1C[C@H]2O[C@@]3(O[C@@H]2C(C)(C)O)[C@H](O)[C@@]2(C)[C@@H]4CC[C@H]5C(C)(C)[C@@H](O[C@@H]6OC[C@@H](O)[C@H](O)[C@H]6O)CC[C@@]56C[C@@]46CC[C@]2(C)[C@@H]13 | inactive | – |
| c1ccc(CNCCNCc2ccccc2)cc1 | inactive | – |
| CCCCOC(=O)CCCCCCCC(=O)OCCCC | inactive | – |
| COc1ccnc(CS(=O)c2nc3ccc(OC(F)F)cc3[nH]2)c1OC (stereo not given) | inactive | – |
| CCCCC1=NC2(CCCC2)C(=O)N1Cc1ccc(-c2ccccc2-c2nn[nH]n2)cc1 | inactive | – |
